For assay [1], the target named is Glucocorticoid receptor (Homo sapiens) (UniProt P04150). Description: ATG_GR_TRANS: Attagene TRANS-FACTORIAL HepG2 Assay for human Glucocorticoid Receptor (GR) (AID 2282978; active = hit-call score of the fitted dose curve at least 0.9, where 1 is the maximum;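 note: activators score as hits since higher reporter transcript over DMSO is fitted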). Particulars: HepG2 Attagene TRANS GR reporter, mRNA transcription. The method, boiled down:
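Readout is reporter transcript from a chimeric GR-Gal4 acting on GAL4-UAS in transfected human HepG2 liver cells after 24 h exposure, quantified by RT-PCR and capillary electrophoresis. Activation fitted upward against DMSO.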

The target in assay [2] is Oxysterols receptor LXR-alpha (Homo sapiens) (UniProt Q13133). The assay is described as follows: ATG_LXRa_TRANS: Attagene TRANS-FACTORIAL HepG2 Assay for human Liver X Receptor alpha (LXRa) (AID 2282980; active = hit-call score of the fitted dose curve at least 0.9, where 1 is the maximum). Conditions: HepG2 Attagene TRANS reporter, LXRa transactivation. The method, boiled down:
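HepG2 cells were transiently transfected with multiplexed reporter units driven by chimeric LXRa–GAL4 fusion proteins, then dosed for 24 h. Reporter mRNA was quantified by RT-PCR, fluorescent labelling and capillary electrophoresis; gain of signal fitted against DMSO baseline.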

For assay [3], the target named is Hepatocyte nuclear factor 4-alpha (Homo sapiens) (UniProt P41235). The assay is described as follows: ATG_HNF4a_TRANS: Attagene TRANS-FACTORIAL HepG2 Assay for human Hepatocyte Nuclear Factor 4 alpha (HNF4a) (AID 2282982; active = hit-call score of the fitted dose curve at least 0.9, where 1 is the maximum). Particulars: HepG2 HNF4a transactivation reporter, mRNA readout. The gist of the method: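 Activity of an exogenous HNF4a–Gal4 fusion scored as induced GAL4-UAS reporter transcripts after 24 h chemical exposure of transfected human HepG2 cells. Read-out via RT-PCR with 6-FAM labelling and capillary electrophoresis; rise over DMSO baseline.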

The nature of assay [4]: ATG_M_06_TRANS: Attagene TRANS-FACTORIAL HepG2 Assay for M06 Transcription Factor (Internal Marker) (AID 2282983; active = hit-call score of the fitted dose curve at least 0.9, where 1 is the maximum). Conditions: HepG2 Attagene TRANS M06 internal marker reporter. The method, boiled down:
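In this multiplexed HepG2 system, compounds are incubated 24 h with cells carrying GAL4-UAS reporter units. Reporter RNA is amplified and resolved by capillary electrophoresis, and induction is scored against DMSO.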

Assay [5] can be described thus: ATG_M_32_TRANS: Attagene TRANS-FACTORIAL HepG2 Assay for M32 Transcription Factor (Internal Marker) (AID 2282984; active = hit-call score of the fitted dose curve at least 0.9, where 1 is the maximum;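 note: transcript level of a background control reporter unit measured by RT-PCR and capillary electrophoresis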). Particulars: HepG2 Attagene TRANS M32 internal marker reporter. The method, boiled down: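 Internal background reporter in transfected HepG2: after 24 h chemical exposure, RNA reverse-transcribed, reporter cDNA amplified, fluorescently labelled and HpaI-cut, then sized by capillary electrophoresis. Gain of signal fitted against DMSO control.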

Assay [6] has as its target Nuclear receptor subfamily 4 group A member 2 (Homo sapiens) (UniProt P43354). The assay is described as follows: ATG_NURR1_TRANS: Attagene TRANS-FACTORIAL HepG2 Assay for human Nuclear Receptor Related Protein 1 (NURR1) (AID 2282985; active = hit-call score of the fitted dose curve at least 0.9, where 1 is the maximum). Conditions: HepG2 Attagene TRANS reporter, mRNA readout. The method, boiled down: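 Reporter transcript induction, measured by RT-PCR with fluorescent labelling, HpaI digestion and capillary electrophoresis, after 24 hr dosing of human HepG2 cells transiently expressing an exogenous NR-Gal4 fusion with GAL4-UAS-driven reporters; DMSO as baseline.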

Assay [7] addresses Transcriptional activator Myb (Homo sapiens) (UniProt P10242). The assay is described as follows: ATG_Myb_CIS: Attagene CIS-FACTORIAL HepG2 Assay for human Myeloblastosis (Myb) Proto-Oncogene Transcription Factor (AID 2282986). Particulars: HepG2 Attagene CIS-FACTORIAL Myb reporter transcription; actives raise or lower the signal. The gist of the method: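 Reporter mRNA is quantified by RT-PCR and capillary electrophoresis 24 h after dosing HepG2 cells transfected with cis-regulated reporter units, which track endogenous transcription factor activity. Gain and loss of signal are fitted versus DMSO baseline.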

Assay [8] deals with Nuclear respiratory factor 1 (Homo sapiens) (UniProt Q16656). Description: ATG_NRF1_CIS: Attagene CIS-FACTORIAL HepG2 Assay for human Nuclear Respiratory Factor 1 (NRF1) Orphan Gene (AID 2282987). Particulars: HepG2 NRF1 cis-element reporter, Attagene multiplex; actives raise or lower the signal. The method, boiled down: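 Endogenous NRF1-driven reporter transcription in transfected HepG2 cells after 24 h treatment. Readout: RT-PCR products, 6-FAM labelled and resolved by capillary electrophoresis; changes fitted both directions relative to DMSO.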

Assay [9] in a line: ATG_NFI_CIS: Attagene CIS-FACTORIAL HepG2 Assay for human Nuclear Factor I (NFI) (AID 2282989). Conditions: HepG2 cis-regulatory reporter, NFI response element transcription; actives raise or lower the signal. The gist of the method:
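After transient transfection of HepG2 with cis-promoter reporter constructs and 24 h dosing, RNA is reverse-transcribed, amplified, 6-FAM end-labelled and HpaI-digested before capillary analysis. Bidirectional curve fitting against DMSO.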

Assay [10] addresses Myc proto-oncogene protein (Homo sapiens) (UniProt P01106). Description: ATG_Myc_CIS: Attagene CIS-FACTORIAL HepG2 Assay for human Myelocytomatosis (Myc) Proto-Oncogene Transcription Factor (AID 2282990). Particulars: HepG2, Attagene cis-reporter transcription factor activity; actives raise or lower the signal. The method, boiled down: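 HepG2, transient MRTU transfection (cis promoters, endogenous TFs); 24 h dosing; TriZol RNA → oligo(dT) RT → PCR → 6-FAM primer extension → HpaI cut → CE. Bidirectional fit vs DMSO.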

Assay [11] can be described thus: ATG_NF_kB_CIS: Attagene CIS-FACTORIAL HepG2 Assay for human Nuclear Factor Kappa B (NF-kB) (AID 2282991). Particulars: HepG2 Attagene cis-factorial NF-kB reporter mRNA; actives raise or lower the signal. The method, boiled down: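 Readout is reporter transcript level, gain or loss versus DMSO, measured 24 h post-dose via RT-PCR, fluorescent labelling and capillary electrophoresis. Human HepG2 liver cells carried transiently transfected CIS reporter constructs reflecting endogenous factors.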

A short description of assay [12]: ATG_NRF2_ARE_CIS: Attagene CIS-FACTORIAL HepG2 Assay for human Nuclear Factor Erythroid 2 Related Factor 2 (NFR2) response to Antioxidant Response Elements (ARE) (AID 2282992). Conditions: HepG2 Attagene ARE/NRF2 reporter, transcription factor activity; actives raise or lower the signal. The gist of the method: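 Using transiently transfected HepG2 cells exposed for 24 h, reporter mRNA levels were determined by RT-PCR with fluorescent primer extension and capillary electrophoresis, analysed for gain or loss of signal against DMSO.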

Assay [13] in a line: ATG_Oct_MLP_CIS: Attagene CIS-FACTORIAL HepG2 Assay for human Octamer-Binding Transcription Factor (Oct) (AID 2282993). Conditions: HepG2 Attagene cis-factorial Oct reporter, mRNA; actives raise or lower the signal. The gist of the method: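 Cells of the HepG2 line express promoter-controlled reporter sequences whose mRNA levels, after 24 h treatment, are measured by RT-PCR and capillary electrophoresis. Increases and decreases are scored relative to DMSO.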

The target in assay [14] is Cellular tumor antigen p53 (Homo sapiens) (UniProt P04637). Description: ATG_p53_CIS: Attagene CIS-FACTORIAL HepG2 Assay for human p53 Transcription Factor (AID 2282994). Particulars: HepG2 p53 cis-element reporter, Attagene mRNA; actives raise or lower the signal. The method, boiled down: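 In HepG2 cells, reporter transcription units under cis-regulatory promoters were transiently introduced. Following 24 h treatment, RNA was processed to labelled, digested cDNA fragments read by capillary electrophoresis; fitting was bidirectional versus DMSO.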

Assay [15] in a line: BSK_3C_uPAR: BioMAP Diversity Plus: 3C Assay for Urokinase-type plasminogen activator receptor (uPAR) Biomarker Activity (AID 2282998). Conditions: BioMAP 3C HUVEC, uPAR biomarker ELISA; actives raise or lower the signal. The method, boiled down: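 Endothelial primary cells of human umbilical vein origin received test chemical; 24 h later uPAR was assayed by ELISA. Fitting was bidirectional, DMSO as negative control.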
In general terms: ELISA stands for enzyme-linked immunosorbent assay.

A short description of assay [16]: BSK_3C_VCAM1: BioMAP Diversity Plus: 3C Assay for Vascular cell adhesion molecule 1 (VCAM1) Biomarker Activity (AID 2282999). Conditions: BioMAP 3C HUVEC, VCAM1 ELISA, cytokine-stimulated; actives raise or lower the signal. The method, boiled down: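 Activity fitted in both directions relative to DMSO, with ELISA measurement of the surface marker on primary HUVEC (3C) at 24 h post-treatment; parallel SRB staining (0.1% SRB, TCA-fixed, 560 nm) flagged overt cytotoxicity.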

Assay [17] addresses Bile acid receptor (Homo sapiens) (UniProt Q96RI1). The assay is described as follows: ATG_FXR_TRANS: Attagene TRANS-FACTORIAL HepG2 Assay for Farnesoid X Receptor (FXR) (AID 2282979; active = hit-call score of the fitted dose curve at least 0.9, where 1 is the maximum;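 note: hits raise reporter mRNA above DMSO so AC50 marks FXR activation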). Conditions: HepG2 Attagene TRANS FXR-GAL4 reporter transcription. The method, boiled down: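 HepG2 cells transiently transfected with reporter constructs in which a chimeric FXR-GAL4 protein drives a GAL4-UAS reporter; 24 h compound exposure. Reporter mRNA measured by RT-PCR, FAM labelling, HpaI digestion and capillary electrophoresis; gain-of-signal versus DMSO.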

Assay [18] in a line: BSK_3C_TissueFactor: BioMAP Diversity Plus: 3C Assay for Tissue Factor Biomarker Activity (AID 2282997). Conditions: BioMAP 3C HUVEC, tissue factor biomarker readout; actives raise or lower the signal. The gist of the method: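 Readout: Tissue Factor ELISA. Cells: human primary umbilical vein endothelium. Time: 24 h after dosing. Analysis: bidirectional fit, DMSO baseline.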

Assay [19] can be described thus: BSK_4H_Eotaxin3: BioMAP Diversity Plus: 4H Assay for Eotaxin 3 Biomarker Activity (AID 2283000).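 Note: CCL26 protein level quantified by ELISA in parallel with SRB cytotoxicity check.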 Particulars: primary human endothelial cells (HUVEC); actives raise or lower the signal. The gist of the method:
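HUVEC, 24 h post-dose, ELISA for Eotaxin-3/CCL26. Gain or loss of signal fitted bidirectionally vs DMSO baseline.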

In assay [20] the target is Oxysterols receptor LXR-beta (Homo sapiens) (UniProt P55055). Description: ATG_LXRb_TRANS: Attagene TRANS-FACTORIAL HepG2 Assay for human Liver X Receptor beta (LXRb) (AID 2282981; active = hit-call score of the fitted dose curve at least 0.9, where 1 is the maximum). Particulars: HepG2 Attagene TRANS GAL4-LXRb reporter, mRNA. The gist of the method:
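After 24 h chemical treatment of transfected HepG2 cells carrying exogenous NR-Gal4 chimeras, reporter mRNA was quantified by fluorescent RT-PCR and capillary electrophoresis; activity taken as increase over DMSO controls.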

Molecules are shown by their SMILES. Inconclusive results are not listed. More than one record can exist for a structure, and the calls need not agree. Active and inactive are the calls of the source. Rule for the calls, unless noted: active = hit-call score of the fitted dose curve at least 0.9, where 1 is the maximum; inactive = score below 0.9.

Nuclear receptor subfamily 4 group A member 2 (Homo sapiens), sequence (P43354 whole entry, looked up, the tested form may be a part): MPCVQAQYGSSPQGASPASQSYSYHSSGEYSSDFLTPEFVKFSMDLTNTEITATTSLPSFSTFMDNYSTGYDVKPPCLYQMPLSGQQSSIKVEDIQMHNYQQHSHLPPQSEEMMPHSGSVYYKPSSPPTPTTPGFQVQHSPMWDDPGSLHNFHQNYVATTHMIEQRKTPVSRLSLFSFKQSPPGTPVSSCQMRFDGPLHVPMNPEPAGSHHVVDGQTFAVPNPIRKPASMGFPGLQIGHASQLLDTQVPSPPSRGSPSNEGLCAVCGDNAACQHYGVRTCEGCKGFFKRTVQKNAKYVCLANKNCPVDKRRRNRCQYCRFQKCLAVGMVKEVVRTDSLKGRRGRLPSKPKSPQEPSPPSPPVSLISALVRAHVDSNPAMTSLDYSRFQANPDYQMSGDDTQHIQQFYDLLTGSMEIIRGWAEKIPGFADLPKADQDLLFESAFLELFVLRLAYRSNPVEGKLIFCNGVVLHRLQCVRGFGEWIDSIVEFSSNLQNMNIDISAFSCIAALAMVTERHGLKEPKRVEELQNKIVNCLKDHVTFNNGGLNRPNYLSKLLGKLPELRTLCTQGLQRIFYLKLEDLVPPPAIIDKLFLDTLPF
Cellular tumor antigen p53 (Homo sapiens), sequence (P04637 whole entry, looked up, the tested form may be a part): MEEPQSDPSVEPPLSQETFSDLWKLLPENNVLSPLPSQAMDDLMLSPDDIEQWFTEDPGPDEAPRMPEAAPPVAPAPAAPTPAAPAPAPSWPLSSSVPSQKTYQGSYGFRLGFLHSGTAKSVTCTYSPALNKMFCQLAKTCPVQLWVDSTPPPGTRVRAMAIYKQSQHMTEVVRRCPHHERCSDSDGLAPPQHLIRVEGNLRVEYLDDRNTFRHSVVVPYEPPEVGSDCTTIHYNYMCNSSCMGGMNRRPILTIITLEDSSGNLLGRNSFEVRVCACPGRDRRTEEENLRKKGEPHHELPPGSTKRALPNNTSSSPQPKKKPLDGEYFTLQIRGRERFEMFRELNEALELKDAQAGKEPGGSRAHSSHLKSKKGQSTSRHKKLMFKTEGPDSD
Oxysterols receptor LXR-alpha (Homo sapiens), sequence (Q13133 whole entry, looked up, the tested form may be a part): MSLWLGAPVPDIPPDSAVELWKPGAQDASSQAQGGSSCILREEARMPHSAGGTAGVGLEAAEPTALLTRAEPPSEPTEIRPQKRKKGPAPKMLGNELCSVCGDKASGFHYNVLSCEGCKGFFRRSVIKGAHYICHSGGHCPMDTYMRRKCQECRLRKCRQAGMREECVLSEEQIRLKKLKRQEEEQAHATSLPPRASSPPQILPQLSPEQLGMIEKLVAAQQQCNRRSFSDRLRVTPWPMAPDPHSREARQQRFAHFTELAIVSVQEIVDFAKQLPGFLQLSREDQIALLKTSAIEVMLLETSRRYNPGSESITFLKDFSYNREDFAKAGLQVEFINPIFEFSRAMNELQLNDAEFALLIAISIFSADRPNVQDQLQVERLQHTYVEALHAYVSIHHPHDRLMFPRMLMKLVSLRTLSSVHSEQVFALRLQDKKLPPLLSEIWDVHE
Hepatocyte nuclear factor 4-alpha (Homo sapiens), sequence (P41235 whole entry, looked up, the tested form may be a part): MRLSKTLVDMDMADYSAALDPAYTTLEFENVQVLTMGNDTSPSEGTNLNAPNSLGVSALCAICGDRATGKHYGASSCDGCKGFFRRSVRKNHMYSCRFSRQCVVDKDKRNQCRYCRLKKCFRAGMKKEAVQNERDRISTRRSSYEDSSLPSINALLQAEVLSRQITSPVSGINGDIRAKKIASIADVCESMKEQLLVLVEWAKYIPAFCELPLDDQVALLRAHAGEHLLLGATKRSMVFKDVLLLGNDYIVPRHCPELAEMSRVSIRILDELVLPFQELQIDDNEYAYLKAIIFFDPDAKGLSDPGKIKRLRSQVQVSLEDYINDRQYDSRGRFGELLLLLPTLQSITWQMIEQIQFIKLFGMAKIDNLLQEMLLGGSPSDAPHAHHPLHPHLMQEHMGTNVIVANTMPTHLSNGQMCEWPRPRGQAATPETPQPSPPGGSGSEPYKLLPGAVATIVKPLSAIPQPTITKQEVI
Glucocorticoid receptor (Homo sapiens), sequence (P04150 whole entry, looked up, the tested form may be a part): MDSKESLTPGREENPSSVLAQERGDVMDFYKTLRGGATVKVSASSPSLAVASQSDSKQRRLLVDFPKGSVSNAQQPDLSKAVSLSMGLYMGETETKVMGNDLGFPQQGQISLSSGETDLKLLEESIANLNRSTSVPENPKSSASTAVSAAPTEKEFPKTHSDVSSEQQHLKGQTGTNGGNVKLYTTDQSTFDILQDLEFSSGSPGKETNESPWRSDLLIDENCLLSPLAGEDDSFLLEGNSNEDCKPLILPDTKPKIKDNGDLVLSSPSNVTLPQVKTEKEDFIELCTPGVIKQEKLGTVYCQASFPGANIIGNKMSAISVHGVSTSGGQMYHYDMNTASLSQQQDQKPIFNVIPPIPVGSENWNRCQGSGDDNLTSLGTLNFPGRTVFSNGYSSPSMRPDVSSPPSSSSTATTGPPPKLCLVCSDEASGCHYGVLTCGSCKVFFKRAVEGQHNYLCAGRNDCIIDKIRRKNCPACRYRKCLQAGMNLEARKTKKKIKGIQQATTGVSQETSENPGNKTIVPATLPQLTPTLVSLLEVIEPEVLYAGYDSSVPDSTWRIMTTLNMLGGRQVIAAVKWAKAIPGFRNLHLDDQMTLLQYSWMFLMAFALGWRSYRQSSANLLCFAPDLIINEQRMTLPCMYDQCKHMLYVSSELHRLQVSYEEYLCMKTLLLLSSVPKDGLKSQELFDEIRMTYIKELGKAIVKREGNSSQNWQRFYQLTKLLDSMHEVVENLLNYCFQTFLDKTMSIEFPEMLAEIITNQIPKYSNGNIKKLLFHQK
Nuclear respiratory factor 1 (Homo sapiens), sequence (Q16656 whole entry, looked up): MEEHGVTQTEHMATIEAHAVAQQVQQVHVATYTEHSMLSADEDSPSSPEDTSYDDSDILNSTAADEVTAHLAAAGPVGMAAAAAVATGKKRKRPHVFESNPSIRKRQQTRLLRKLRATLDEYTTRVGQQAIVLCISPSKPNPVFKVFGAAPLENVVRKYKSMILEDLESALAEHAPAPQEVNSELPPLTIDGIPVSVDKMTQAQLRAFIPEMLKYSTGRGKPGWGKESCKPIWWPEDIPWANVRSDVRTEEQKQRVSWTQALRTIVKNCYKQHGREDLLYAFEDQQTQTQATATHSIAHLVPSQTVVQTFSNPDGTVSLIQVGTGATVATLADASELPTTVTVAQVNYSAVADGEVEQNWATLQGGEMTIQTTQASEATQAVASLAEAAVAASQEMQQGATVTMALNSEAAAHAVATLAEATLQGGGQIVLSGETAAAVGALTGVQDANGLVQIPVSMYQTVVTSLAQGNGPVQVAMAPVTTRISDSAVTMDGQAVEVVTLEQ
Transcriptional activator Myb (Homo sapiens), sequence (P10242 whole entry, looked up): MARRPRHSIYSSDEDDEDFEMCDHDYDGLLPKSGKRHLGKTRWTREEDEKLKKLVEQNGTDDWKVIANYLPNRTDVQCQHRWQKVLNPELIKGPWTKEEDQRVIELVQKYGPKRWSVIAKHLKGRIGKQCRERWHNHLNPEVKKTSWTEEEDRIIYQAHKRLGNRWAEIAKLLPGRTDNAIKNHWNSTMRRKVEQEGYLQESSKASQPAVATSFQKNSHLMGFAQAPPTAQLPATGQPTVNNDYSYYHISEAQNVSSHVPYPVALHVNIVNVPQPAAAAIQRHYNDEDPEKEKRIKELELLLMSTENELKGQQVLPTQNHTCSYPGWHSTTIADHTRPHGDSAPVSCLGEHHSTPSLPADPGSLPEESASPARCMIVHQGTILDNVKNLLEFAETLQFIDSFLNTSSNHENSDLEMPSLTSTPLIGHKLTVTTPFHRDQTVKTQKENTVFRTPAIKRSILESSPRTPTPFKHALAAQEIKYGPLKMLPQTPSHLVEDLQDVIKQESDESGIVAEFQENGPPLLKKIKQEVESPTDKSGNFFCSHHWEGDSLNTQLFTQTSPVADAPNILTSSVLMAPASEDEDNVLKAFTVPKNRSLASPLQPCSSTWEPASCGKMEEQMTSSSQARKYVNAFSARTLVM
Myc proto-oncogene protein (Homo sapiens), sequence (P01106 whole entry, looked up): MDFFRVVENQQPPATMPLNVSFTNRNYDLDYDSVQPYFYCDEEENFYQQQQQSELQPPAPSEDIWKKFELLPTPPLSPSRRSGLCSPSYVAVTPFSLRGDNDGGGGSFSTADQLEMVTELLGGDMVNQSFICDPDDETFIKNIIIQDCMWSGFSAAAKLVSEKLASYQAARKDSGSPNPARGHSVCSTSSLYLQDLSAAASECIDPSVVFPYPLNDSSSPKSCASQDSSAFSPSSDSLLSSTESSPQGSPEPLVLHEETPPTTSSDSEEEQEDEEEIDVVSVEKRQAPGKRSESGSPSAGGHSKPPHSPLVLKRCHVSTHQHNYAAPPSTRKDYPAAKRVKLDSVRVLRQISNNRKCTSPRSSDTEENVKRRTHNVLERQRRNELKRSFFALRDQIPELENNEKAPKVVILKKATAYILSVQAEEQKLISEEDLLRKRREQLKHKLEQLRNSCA
Oxysterols receptor LXR-beta (Homo sapiens), sequence (P55055 whole entry, looked up, the tested form may be a part): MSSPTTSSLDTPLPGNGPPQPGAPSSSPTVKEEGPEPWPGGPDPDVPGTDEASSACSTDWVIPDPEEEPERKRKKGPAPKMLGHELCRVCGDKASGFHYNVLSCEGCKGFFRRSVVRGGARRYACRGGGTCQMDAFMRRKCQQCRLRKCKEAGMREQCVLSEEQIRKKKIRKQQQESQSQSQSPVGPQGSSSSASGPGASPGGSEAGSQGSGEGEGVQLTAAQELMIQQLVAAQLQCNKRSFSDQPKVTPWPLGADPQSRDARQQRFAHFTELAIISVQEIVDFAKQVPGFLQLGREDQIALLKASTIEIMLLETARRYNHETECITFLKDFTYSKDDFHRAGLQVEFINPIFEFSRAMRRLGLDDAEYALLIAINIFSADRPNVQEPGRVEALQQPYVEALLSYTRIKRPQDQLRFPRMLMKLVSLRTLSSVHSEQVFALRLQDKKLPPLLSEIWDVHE

Regarding `O=S(=O)(F)C(F)(F)C(F)(F)C(F)(F)C(F)(F)C(F)(F)C(F)(F)C(F)(F)C(F)(F)F`, the result in assay [1], in assay [2], in assay [3], in [4], in assay [5] and in assay [6] was inactive. The compound was called inactive in assay [7], in assay [8], in assay [9], in assay [10], in assay [11] and in assay [12]. In addition, the outcome in assay [13], in assay [14], in assay [15] and in [16] was inactive. In addition, the AC50 in assay [12] is 63.6 µM (active).
Turning to `CCCCN(CCCC)SN(C)C(=O)Oc1cccc2c1OC(C)(C)C2`, the outcome in assay [1], in [3], in assay [4], in [6], in assay [7] and in assay [8] was inactive. Besides, the compound was called inactive in [9], in assay [10], in assay [11] and in [13]. Moreover, the AC50 in assay [12] was 31.6 µM (active); in assay [15], 32.3 µM (active); in [16] it was 28.4 µM (active).
As to `c1cc2c3c(cccc3c1)CC2`, the result in assay [1], in assay [3], in assay [5], in assay [7], in [8] and in assay [9] was inactive. In addition, the result in assay [10], in [11], in assay [12], in assay [13], in assay [14] and in assay [15] was inactive. Besides, the result in assay [16] was inactive.
For `Cc1ccc(N)cc1N`, the result in [1], in assay [17], in assay [4], in [6], in assay [7] and in assay [8] was inactive. Moreover, the result in assay [9], in [10], in assay [11], in assay [12], in assay [13] and in assay [14] was inactive. In addition, the outcome in [18], in assay [15], in assay [16] and in [19] was inactive.
`FC(F)(F)c1ccc(Cl)cc1`: the compound was called inactive in assay [1], in [2], in [20], in assay [3], in assay [4] and in assay [5]. Also, the compound was classed as inactive in assay [7], in assay [8], in assay [9], in assay [10], in assay [11] and in assay [12]. For the same compound, the outcome in [13] and in assay [14] was inactive.

As a reminder, the AC50 is the concentration giving half of the maximal activity seen.
